Measurements taken from PubChem BioAssay AID1159580 (chemical genetic matrix, 2015).
Several values for one entry are separate records, joined by “and”; a condition that tells them apart may be missing. Equal entries are not always repeated. Among all 5,500 compounds or so, about 2,000 (36%) were called active. Roughly 18% stayed inconclusive and do not appear here. Rule as the data show it: active = normalized growth mostly below about 0.91 (no sharp cut-off); inconclusive = no clear call, values can overlap the other calls; inactive = mostly above about 0.92. Some of the results follow.

Test: chemical genetic growth profiling, strain panel (AID 1159580);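 also: tested at 20 µM; growth read once vehicle control cultures reached saturation at 30 °C; 1 = growth at the plate median or of vehicle wells; lower values mean less growth of the strain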
Settings: S. cerevisiae deletion strains, growth OD

Measured: normalized growth

Nc1ncnc2c1ncn2[C@@H]1O[C@H](CO)[C@@H](O)[C@H]1O
inactive: locus YAL021C, strain ccr4, stronger effect = lower value 0.97 | locus YAL026C, strain drs2, stronger effect = lower value 0.989 | locus YAL030W, strain snc1, stronger effect = lower value 0.995 | locus YBL061C, strain skt5, stronger effect = lower value 0.98 | locus YBR009C, strain hhf1, stronger effect = lower value 0.987 | locus YBR021W, strain FUR4, stronger effect = lower value 1.13 | locus YBR023C, strain chs3, stronger effect = lower value 0.972 | locus YBR171W, strain sec66, stronger effect = lower value 0.968 | locus YBR229C, strain ROT2, stronger effect = lower value 0.951 | locus YBR231C, strain swc5, stronger effect = lower value 1 | locus YBR279W, strain paf1, stronger effect = lower value 0.991 | locus YCL011C, strain gbp2, stronger effect = lower value 0.975 | locus YCL016C, strain dcc1, stronger effect = lower value 0.953 | locus YCL029C, strain bik1, stronger effect = lower value 0.972 | locus YCL061C, strain MRC1, stronger effect = lower value 0.966 | locus YCL069W, strain vba3, stronger effect = lower value 0.985 | locus YCR088W, strain abp1, stronger effect = lower value 0.994 | locus YDL005C, strain med2, stronger effect = lower value 0.992 | locus YDL035C, strain GPR1, stronger effect = lower value 0.987 | locus YDL040C, strain nat1, stronger effect = lower value 0.99 | locus YDL074C, strain BRE1, stronger effect = lower value 1.02 | locus YDL101C, strain DUN1, stronger effect = lower value 0.97 | locus YDL134C, strain PPH21, stronger effect = lower value 0.983 | locus YDL185W, strain tfp1, stronger effect = lower value 0.955 | locus YDL192W, strain arf1, stronger effect = lower value 0.982 | locus YDR001C, strain nth1, stronger effect = lower value 0.986 | locus YDR069C, strain doa4, stronger effect = lower value 1.02 | locus YDR101C, strain arx1, stronger effect = lower value 1.03 | locus YDR137W, strain rgp1, stronger effect = lower value 0.96 | locus YDR159W, strain sac3, stronger effect = lower value 0.994 | locus YDR162C, strain NBP2, stronger effect = lower value 0.948 | locus YDR195W, strain ref2 1.01 | locus YDR297W, strain sur2, stronger effect = lower value 0.985 | locus YDR318W, strain mcm21, stronger effect = lower value 0.973 | locus YDR334W, strain swr1, stronger effect = lower value 0.986 | locus YDR335W, strain msn5, stronger effect = lower value 0.987 | locus YDR388W, stronger effect = lower value 0.948 | locus YDR392W, strain spt3, stronger effect = lower value 0.904 | locus YDR502C, strain sam2, stronger effect = lower value 0.997 | locus YEL003W, strain gim4, stronger effect = lower value 0.994 | locus YEL037C, strain rad23, stronger effect = lower value 0.99 | locus YEL061C, strain CIN8 (second series), stronger effect = lower value 0.987 | locus YEL061C, strain CIN8, stronger effect = lower value 0.986 | locus YER015W, strain faa2, stronger effect = lower value 0.986 | locus YER016W, strain bim1, stronger effect = lower value 0.997 | locus YER110C, stronger effect = lower value 0.975 | locus YER111C, strain swi4, stronger effect = lower value 0.977 | locus YER155C, strain BEM2 (second series), stronger effect = lower value 1.01 | locus YER155C, strain BEM2, stronger effect = lower value 0.974 | locus YER167W, strain BCK2, stronger effect = lower value 0.988 | locus YFR010W, strain ubp6, stronger effect = lower value 0.99 | locus YGL078C, strain dbp3, stronger effect = lower value 0.986 | locus YGL086W, strain mad1, stronger effect = lower value 1.03 | locus YGL167C, strain pmr1, stronger effect = lower value 0.981 | locus YGL173C, strain kem1, stronger effect = lower value 0.98 | locus YGL227W, strain vid30, stronger effect = lower value 0.987 | locus YGL240W, strain doc1, stronger effect = lower value 0.989 | locus YGL248W, strain PDE1, stronger effect = lower value 0.979 | locus YGL253W, strain hxk2, stronger effect = lower value 0.988 | locus YGR135W, strain pre9, stronger effect = lower value 0.975 | locus YGR229C, strain SMI1, stronger effect = lower value 1 | locus YGR252W, strain gcn5, stronger effect = lower value 0.959 | locus YHR013C, strain ard1, stronger effect = lower value 0.955 | locus YHR027C, strain rpn1, stronger effect = lower value 0.981 | locus YHR030C, strain SLT2, stronger effect = lower value 0.994 and 1.01 | locus YHR079C, strain IRE1 (second series), stronger effect = lower value 0.982 | locus YHR079C, strain IRE1, stronger effect = lower value 1.03 | locus YHR094C, strain hxt1, stronger effect = lower value 0.97 | locus YHR129C, strain ARP1, stronger effect = lower value 0.995 | locus YHR142W, strain chs7, stronger effect = lower value 0.939 | locus YHR200W, strain rpn10, stronger effect = lower value 0.986 | locus YIL066C, strain RNR3, stronger effect = lower value 0.978 | locus YIL073C, strain SPO22, stronger effect = lower value 0.947 | locus YIL125W, strain kgd1, stronger effect = lower value 0.98 | locus YIR030C, strain dcg1, stronger effect = lower value 0.976 | locus YJL092W, strain hpr5, stronger effect = lower value 0.984 | locus YJL095W, strain BCK1 (second series), stronger effect = lower value 0.987 | locus YJL095W, strain BCK1, stronger effect = lower value 0.983 and 1.02 | locus YJL115W, strain asf1, stronger effect = lower value 0.987 | locus YJL129C, strain trk1, stronger effect = lower value 0.972 | locus YJL134W, strain LCB3, stronger effect = lower value 0.985 | locus YJL154C, strain vps35, stronger effect = lower value 0.999 | locus YJL164C, strain tpk1, stronger effect = lower value 0.981 | locus YJL166W, strain qcr8, stronger effect = lower value 0.969 | locus YJL168C, strain set2, stronger effect = lower value 0.99 | locus YJL187C, strain SWE1 (second series), stronger effect = lower value 0.968 | locus YJL187C, strain SWE1, stronger effect = lower value 0.992 | locus YJR043C, strain POL32, stronger effect = lower value 0.992
